These results are taken from PubChem BioAssay (NCI).

“And” between values parts separate entries of the source, which are not always exact repeats. Equal entries are not always repeated. Compounds without any hit were thinned out: in the full panel of roughly 83,000, 20% have a hit.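 Compound tested at a single concentration for 48 hours in 96-well plates; a percent growth value below 10 was scored as active.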 The source made the active and inactive calls.

One assay has as its system OVCAR-5 ovarian. Put plainly: NCI-60 one-dose screen, 48 h (100 = growth as untreated, 0 = no growth, -100 = all killed). The note with it: 10 µM. Here is the method: Growth inhibition of the OVCAR-5 human tumor cell line is measured as a screen for anti-cancer activity. Cells are grown in 96 well plates and exposed to the test compound for 48 hours. Compounds are tested at a single concentration, which is 10^-5 M for most compounds. The reported endpoint is percent growth (GI% or GIPRCNT), where numbers from 0 - 100% represent growth inhibition, and numbers from -100% - 0 represent cell death. For example, a value of 40 represents 60% growth inhibition. A value of 0 means no net growth occurred over the course of the experiment. A value of -40 indicates 40% of cells at the beginning of the experiment died by the end of the experiment. A value of -100 means all cells are dead at the end of the experiment.
NCI-60 Human Tumor Cell Lines Screen was performed using the standard one-dose NCI protocol, which is described in more detail at https://dtp.cancer.gov/discovery_development/nci-60/default.htm.
Compounds with GIPRCNT values below 10 were considered active. Activity score was based on GIPRCNT using the following formula: […]
Score is 0 for GIPRCNT values of 100 or above, 50 for GIPRCNT values of 0, and 100 for GIPRCNT values of -100.
As to `COc1ccc(C(=O)/C=C/c2ccc(OCc3ccc(Cl)cc3)cc2)cc1OC`, the growth is 103% (inactive).

Turning to `CC(=O)/C=C/c1ccc(N(CCO)Cc2ccc(C(C)(C)C)cc2)cc1`, the growth was 78.2% (inactive).

The same assay, now with this note: 10 µM unless noted.
With `Nc1ccc(-c2ccc(N)c(Br)c2)cc1Br`, the growth is 63% (inactive).

Take `CC(=O)c1c(C)nc(SCC(=O)Nc2ccc(Cl)cc2)n1-c1ccc(Cl)cc1`: the growth is 99.1% (inactive).

On to `CCOC(=O)CC1CSC(c2cccc(Cl)c2)=N1` (stereo not given), for which the growth is 113% (inactive).

For `Cc1ccc(Cc2cnc(NC(=O)c3cc(C)oc3C)s2)cc1`, the growth was 67.6% (inactive).

`C=C1CCC2C3(C)COC(c4ccc(NC(C)=O)cc4)OC3CCC2(C)C1C/C=C1/C(=O)OCC1O` (stereo not given): the growth is 74.9% (inactive).

`CC1=C2[C@@H](CC1)[C@]1(C)O[C@@](C3CC3)(C[C@H]1OC(=O)CO)[C@H]2OC(=O)/C=C/c1ccccc1`: the growth is 96% (inactive).

On to `C=C(CNCCc1ccc(O)cc1)[C@@H]1CC[C@]2(CO)CC[C@]3(C)[C@H](CC[C@@H]4[C@@]5(C)CCC(NCCc6ccc(O)cc6)C(C)(C)[C@@H]5CC[C@]43C)[C@@H]12` (stereo not given in full), for which the growth was -86.3% (active).

`Cc1ccc(C(=O)Nc2ccc(CN3CCN(C)CC3)c(C(F)(F)F)c2)cc1C#Cc1cnc(N)cc1C#N`: the growth was 12.8% (inactive).

With `CCCCCCCC/C=C\CCCCCCCCOc1ccccc1CC(=O)NCC[N+]1(C)CCOCC1`, the growth was 42.7% (inactive).

`O=C(/C=C/c1cccs1)Nc1ncc(Cc2ccc(Cl)c(Cl)c2)s1`: the growth is 74.1% (inactive).

`COc1ccc(Oc2nc(Nc3ccc(N4CCOCC4)cc3)ncc2NC(=O)c2cc(OC)cc(OC)c2)cc1`: the growth is 123% (inactive).

For the molecule `N=c1ccccn1CCO`, the growth is 99% (inactive).

With `CCNC(=S)n1nc(SC)c(C(=O)OCC)c1N`, the growth is 84.8% (inactive).

Regarding `COc1cccc(C2C(C#N)=C(N)Oc3cc(OCCCCCC[P+](c4ccccc4)(c4ccccc4)c4ccccc4)ccc32)c1` (stereo not given), the growth was -2.3% (active).

As for `O=C(N=Nc1c(O)[nH]c2ccccc12)Nc1ccc(Br)cc1`, the growth is 81.4% (inactive).

Consider `COC(=O)[C@H]1Cc2c([nH]c3ccccc23)[C@@H](c2cccs2)N1`, for which the growth is 102% (inactive).

For the molecule `NNCCc1ccccc1`, the growth was 93.1% (inactive).

On to `COC(=O)c1c2c(c(C)[n+]([O-])c1C)C(=O)C(NCCN1CCOCC1)=CC2=O`, for which the growth was 89.1% (inactive).

`Cn1c(=O)c2c(nc(Nc3cc(=O)[nH]c(=O)[nH]3)n2Cc2ccccc2)n(C)c1=O`: the growth was 96.9% (inactive).

For `C=C1C(=O)O[C@H]2[C@H]1CC/C(CNS(=O)(=O)c1ccc3ccccc3c1)=C\CC[C@@]1(C)O[C@@H]21`, the growth is 14.9% (inactive).

As for `COc1ccc(-c2[nH]c3ccccc3c2-c2ccc(OC)cc2)cc1`, the growth is 62.6% (inactive).

As for `Cc1ccc(-c2nc(C#N)c(S(=O)(=O)N(C)C)o2)cc1`, the growth was 97.7% (inactive).

On to `O=C(NCCCN1CCCCC1)c1ccc(-c2nc3ccc4[nH]ncc4c3c3c2CCCC3)cc1`, for which the growth is 94.6% (inactive).

For `O=c1cc(N/N=C/c2ccc(F)cc2)c2cc(Cl)ccc2[nH]1`, the growth was 88.4% (inactive).

Take `N#Cc1c(-c2cccc(F)c2)cc(-c2cccnc2)[nH]c1=O`: the growth is 98.9% (inactive).

Regarding `O=C(/C=C\c1ccc(Cl)c(Cl)c1)c1ccccc1`, the growth was 93.7% (inactive) and 106% (inactive).

As to `NS(=O)(=O)c1ccc(C(=O)N=Nc2c(O)[nH]c3c(F)cccc23)cc1`, the growth is 99.8% (inactive).

Consider `Cc1cnc(C(=O)NNc2nc3sc4c(c3c(=O)[nH]2)C(C)CCC4)cn1` (stereo not given), for which the growth is 34.7% (inactive).

Take `O=C1CCc2c(sc3[nH]c(=S)n(Cc4ccc(Cl)cc4)c(=O)c23)C1`: the growth was 11.7% (inactive).

Turning to `CCOC(=O)N(O)c1ccc(/C=C/c2ccccc2)cc1`, the growth was 18.9% (inactive) and 3.82% (active).

On to `COCCn1cc(-c2csc(-c3cn(C)c4ccc(F)cc34)n2)c2cccnc21`, for which the growth is 80.7% (inactive).

In the case of `O=C1/C(=C/c2cn(-c3ccccc3)nc2-c2ccccc2)SC(=S)N1c1ccc(Cl)cc1`, the growth was 93.4% (inactive).

As for `Clc1ccc2c(c1)N(c1ncnc3ccc(-c4cnc5[nH]ccc5c4)cc13)CC2`, the growth was 39.1% (inactive).

Regarding `CCOC(=O)CCCn1c(-c2ccccc2)cc(-c2ccccc2)c(C#N)c1=O`, the growth was 99.5% (inactive).

In the case of `CN1CCN(c2ccc(/C=C/C(=O)c3ccc(O)cc3)cc2)CC1`, the growth is 98.1% (inactive).

With `Cc1ccc(/C=C(\C#N)c2cc3ccccc3[nH]2)cc1`, the growth is 65.2% (inactive).

Staying with this assay, now noted: 100 µM.
Consider `COc1ccc(C(=O)/C=C/c2ccc(OCc3ccc(Cl)cc3)cc2)cc1OC`, for which the growth was 135% (inactive).

With `CC(=O)/C=C/c1ccc(N(CCO)Cc2ccc(C(C)(C)C)cc2)cc1`, the growth was -98.5% (active).
